According to the supplement of paper PMC6555819:

Key:
Assay in all cases: PBM binding z-score (relative to random genomic background probes); higher = stronger binding; sequences stand for … in GC…GCGATTGACAGCGTAGAATGAAGG
[1] = system: RARb homodimer (NR concentration 270 nM)
How it was run: (§1)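 For binding z-scores, the reference was random background probes on custom Agilent 4×180K protein-binding microarrays. These arrays were incubated 1 h with ligand-free nuclear receptor dimers in PBS pH 7.4, 2% milk, 0.02% Triton X-100, 1 mM DTT, 0.2 mg/mL BSA and 0.4 mg/ml salmon testes DNA. Fluorescence was scanned after antibody detection of each partner (one per run) and regression-normalized.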

[2] = system: RARg:RXRa (NR concentration 270 nM, RXRa partner concentration 90 nM)
How it was run: as §1

[3] = system: RARg homodimer (NR concentration 270 nM)
How it was run: as §1

[4] = system: RXRa DBDmut IVT, anti-RXR (DBD mutation: RXRa K156A/R161A, NR concentration 90 nM)
How it was run: as §1

[5] = system: RXRa homodimer (NR concentration 180 nM)
How it was run: as §1

[6] = system: THRa:RXRa (NR concentration 90 nM, RXRa partner concentration 90 nM)
How it was run: as §1

[7] = system: THRa homodimer (NR concentration 90 nM)
How it was run: as §1

[8] = system: VDR homodimer (NR concentration 270 nM)
How it was run: as §1

Sequence | PBM binding z-score [1] | PBM binding z-score [2] | PBM binding z-score [3] | PBM binding z-score [4] | PBM binding z-score [5] | PBM binding z-score [6] | PBM binding z-score [7] | PBM binding z-score [8]
CCTTACGGGTCACGAGGTTATAACACGACGAGCG | 3.99 | 6.07 | 5.32 | 1.5 | 6.99 | 3.79 | 0.991 | 1.63
TCTAGTTGGTCATAGGTCACACACTCGAAATGCG | 3.67 | 4.2 | 3.58 | 1.63 | 4.58 | 2.68 | 1.47 | 1.63
CCTATTAGTTGACCATAAGGTCAACCGAAGCTCG | 4.8 | 4.83 | 4.07 | 1.77 | 4.39 | 4.27 | 5.15 | 3.25
GTACCAAGGTGAATAGGTCTTTGATGAGTAGGCG | 1.13 | 1.15 | 0.913 | 0.00774 | 0.832 | 1.3 | 0.641 | 0.178
GTACCAAGGTGAATAGGTGGTTGATGAGTAGGCG | 0.863 | 0.652 | 0.628 | -0.536 | 0.63 | 1.3 | 0.799 | -0.0991
GTAACGAGGGCAAAGTTGATAGCATCTGTCGACG | 1.38 | 1.97 | 1.78 | 2.73 | 2.08 | 1.41 | -0.0253 | 1.7
CGTCGAAGGTCAAAGGTCAGTGAAGAGATGACGG | 5.17 | 8.72 | 7.78 | 3.05 | 9.99 | 4.58 | 0.832 | 2.54
CCAGACACGTGAGAAGGTAACTCAGCCTCGATTA | -0.118 | 0.0186 | 0.206 | 0.268 | 0.0109 | -0.00448 | -0.0296 | 0.0283
TATACAGGCTCAAAGGCCAGAGTACGAATGTCGA | 0.737 | 0.637 | 0.897 | -0.662 | 0.521 | -0.176 | -0.638 | 0.383
AGAATGAGGTTATACGTAGATCAGGGTAGAAAGT | 1.33 | 1.82 | 1.34 | 1.81 | 2.24 | 2.42 | 0.874 | 1.21
CGTCCAAGGTCAAGGTCAGTGCAAGAGACTCGAA | 5.45 | 6.95 | 7.95 | 3.52 | 6.56 | 4.21 | 3.91 | 3.18
AATACTGGGTCACTAGGCCAGAGTAGGTACGAAT | 2.47 | 2.99 | 3.54 | 0.506 | 2.37 | 1.81 | 0.283 | 0.859
CCTACTGGGCCAATGGTCATTGATTCCAATGCTC | 0.0691 | -0.0352 | 0.182 | -0.608 | -0.164 | -0.527 | -0.561 | -0.711
TAGCCTACGTCATGGGCCAGTATACCACGCGAAC | -0.00941 | -0.29 | -0.1 | -0.76 | -0.0748 | -0.335 | -0.4 | -0.575
